The record followed here is PubChem BioAssay.

Usually EC50 stands for the concentration that produces a half-maximal response. Usually inhibition stands for the drop in the measured response relative to a control, in per cent.

Records with an inconclusive call do not appear. For some of these results: Results with a measured potency or affinity are listed apart. Activity calls are given as the source filed them. No rule for the calls is given here.

A short description of the first test: blockers of biotin-polyQ monomer incorporation into aggregates – biochemical, solid-phase synthetic aggregates, QA3 (AID 1585). The note with it: polyQ aggregate elongation; EC50: measured here: elongation inhibition potency; inhibition: at 100 µM, stronger effect = higher value.
As for `C=Cc1c(C)c2cc3[nH]c(cc4nc(cc5nc(cc1[nH]2)C(C)=C5CCC(=O)O)C(CCC(=O)O)=C4C)c(C)c3C=C`, the EC50 turned out to be 106 µM and the inhibition was 59% (active).
Taken in the same sequence, the figures for `Cc1ccc(C(C)C)cc2c(C)ccc1-2` were 57 µM and 73.4% (active).
Taken in the same sequence, the figures for `CCN(CC)CCNc1ccc(CO)c2sc3ccccc3c(=O)c12` were 71 µM and 82.8% (active).
The corresponding values for `C=C1c2cccc(O)c2C(O)=C2C(=O)[C@]3(O)C(O)=C(C(N)=O)C(=O)[C@@H](N(C)C)[C@@H]3[C@@H](O)[C@H]12` are 132 µM and 60% (active).
On to `CO[C@@]1(NC(=O)C(C(=O)O)c2ccc(O)cc2)C(=O)N2C(C(=O)O)=C(CSc3nnnn3C)CO[C@@H]21` (some centres undefined), for which the concentration for a half-maximal effect (EC50) is 2 µM and the inhibition was 91.1% (active).

A further test is described as follows: yeast 75Q aggregation reduction – 75Q-TubU reporter (AID 1593). The following applies: Yeast 75Q polyglutamine aggregation reporter.
Regarding `C=Cc1c(C)c2cc3[nH]c(cc4nc(cc5nc(cc1[nH]2)C(C)=C5CCC(=O)O)C(CCC(=O)O)=C4C)c(C)c3C=C`, the score was 0.75.
Compound `OCc1ccccc1O` displayed a score of 1.17.
Same read-out and setting: with `Nc1nccs1` the figure was 1.44.
On the same count and under the same terms, with `CC(=O)Oc1ccc(C(c2ccc(OC(C)=O)cc2)c2ccccn2)cc1` the figure was 1.05; with `CCCOc1ccc2nc(NC(=O)OC)[nH]c2c1`, 1.01.
`Cc1nnc(NS(=O)(=O)c2ccc(N)cc2)s1`: the score is 1.23.
Same read-out and setting: with `Cc1cc(=O)n(-c2ccccc2)n1C` the figure was 1.07; with `Nc1ccc(N=Nc2ccccc2)c(N)n1`, 1.35.
Same read-out and setting: with `CS(=O)(=O)c1ccc([C@@H](O)[C@@H](CO)NC(=O)C(Cl)Cl)cc1` the figure was 0.79; with `COc1cc(C(=O)NCc2ccc(OCCN(C)C)cc2)cc(OC)c1OC`, 1.06.
Same read-out and setting: with `COc1ccc2cc3[n+](cc2c1OC)CCc1cc2c(cc1-3)OCO2` the figure was 0.32; with `Cc1cc(-c2ccccc2)nnc1NCCN1CCOCC1`, 1.28.
For the compound `Cc1ccc(C(C)C)cc2c(C)ccc1-2`, the score was -2.73.
For the compound `CCN(CC)CCNc1ccc(CO)c2sc3ccccc3c(=O)c12`, the score worked out at 1.79.
Same read-out and setting: with `NC(=O)NC(=O)Cc1ccccc1` the figure was 1.34; with `Oc1c(Cl)cc(Cl)cc1Sc1cc(Cl)cc(Cl)c1O`, -0.24; with `CC(=O)Oc1ccccc1C(=O)O`, 1.29.
The same measure, in the same setting: with `CC(C)NCC(O)c1ccc2ccccc2c1` (centres undefined) the figure was 1.15; with `O=C(O)c1ccccc1OP(=O)(O)O`, 0.8.
As to `Oc1c(Cl)cc(Cl)c(Cl)c1Cc1c(O)c(Cl)cc(Cl)c1Cl`, the score was -1.67.
As to `Nc1ccc(S(=O)(=O)Nc2ccnn2-c2ccccc2)cc1`, the score was 1.43.
Same read-out and setting: with `CCCCCCCCNC(C)C(O)c1ccc(SC(C)C)cc1` (centres undefined) the figure was -1.11.
On the same count and under the same terms, with `O=C(OCc1ccccc1)c1ccccc1` the figure was 0.45.
Still for that read-out and setting: with `S=P(N1CC1)(N1CC1)N1CC1` the figure was 0.94; with `NS(=O)(=O)c1cc2c(cc1Cl)NC(C1CC3C=CC1C3)NS2(=O)=O` (centres undefined), 0.98.
`C=C1c2cccc(O)c2C(O)=C2C(=O)[C@]3(O)C(O)=C(C(N)=O)C(=O)[C@@H](N(C)C)[C@@H]3[C@@H](O)[C@H]12` had a score of 0.99.
Same read-out and setting: with `NS(=O)(=O)c1cc2c(cc1Cl)NC(CSCc1ccccc1)=NS2(=O)=O` the figure was 1.43; with `O=C(O)P(=O)(O)O`, 1.28.
On the same count and under the same terms, with `CO[C@@]1(NC(=O)C(C(=O)O)c2ccc(O)cc2)C(=O)N2C(C(=O)O)=C(CSc3nnnn3C)CO[C@@H]21` (some centres undefined) the figure was 1.04.
Same read-out and setting: with `Nc1ccc(C(=O)O)cc1` the figure was 1.16; with `CCCCCCOc1ccccc1C(N)=O`, 0.45.
The compound `CCN(CC)CCOc1ccc(/C(=C(\Cl)c2ccccc2)c2ccccc2)cc1` showed a score of -0.01.
Consider `O=C1c2c(O)cccc2Cc2cccc(O)c21`, for which the score stood at 1.5.
Still for that read-out and setting: with `C=CCc1ccc(O)c(OC)c1` the figure was 1.31.
Regarding `O=C(N[C@H](CO)[C@H](O)c1ccc([N+](=O)[O-])cc1)C(Cl)Cl`, the score worked out at 1.

The nature of a further test: restoration of touch response, mutant HTT neurons – whole organism, C. elegans mechanosensory neurons, N-terminal huntingtin (AID 1599). The note with it: C. elegans polyQ-huntingtin mechanosensory neurons, stronger effect = higher value.
With `OCc1ccccc1O`, the rescue above control was 12.8.
The same measure, in the same setting: with `Nc1nccs1` the figure was -9.08.
The compound `CC(=O)Oc1ccc(C(c2ccc(OC(C)=O)cc2)c2ccccn2)cc1` yielded a rescue above control of 5.96.
For the compound `CCCOc1ccc2nc(NC(=O)OC)[nH]c2c1`, the rescue above control stood at 0.
On the same count and under the same terms, with `Cc1nnc(NS(=O)(=O)c2ccc(N)cc2)s1` the figure was -5.75.
In turn, `Cc1cc(=O)n(-c2ccccc2)n1C` gave a rescue above control of 2.73.
Same read-out and setting: with `Nc1ccc(N=Nc2ccccc2)c(N)n1` the figure was -1.41; with `CS(=O)(=O)c1ccc([C@@H](O)[C@@H](CO)NC(=O)C(Cl)Cl)cc1`, -0.62.
On to `COc1cc(C(=O)NCc2ccc(OCCN(C)C)cc2)cc(OC)c1OC`, for which the rescue above control is -0.31.
On the same count and under the same terms, with `COc1ccc2cc3[n+](cc2c1OC)CCc1cc2c(cc1-3)OCO2` the figure was 10.8; with `Cc1cc(-c2ccccc2)nnc1NCCN1CCOCC1`, 5.33; with `Cc1ccc(C(C)C)cc2c(C)ccc1-2`, 1.94.
On to `CCN(CC)CCNc1ccc(CO)c2sc3ccccc3c(=O)c12`, for which the rescue above control is -7.32.
For `NC(=O)NC(=O)Cc1ccccc1`, the rescue above control is -4.86.
The compound `Oc1c(Cl)cc(Cl)cc1Sc1cc(Cl)cc(Cl)c1O` gave a rescue above control of 9.15.
The same measure, in the same setting: with `CC(=O)Oc1ccccc1C(=O)O` the figure was 9.45; with `CC(C)NCC(O)c1ccc2ccccc2c1` (centres undefined), -8.05; with `O=C(O)c1ccccc1OP(=O)(O)O`, -8.86.
Take `Oc1c(Cl)cc(Cl)c(Cl)c1Cc1c(O)c(Cl)cc(Cl)c1Cl`: the rescue above control was -6.64.
On the same count and under the same terms, with `Nc1ccc(S(=O)(=O)Nc2ccnn2-c2ccccc2)cc1` the figure was -6.57; with `CCCCCCCCNC(C)C(O)c1ccc(SC(C)C)cc1` (centres undefined), 0.
`O=C(OCc1ccccc1)c1ccccc1` displayed a rescue above control of 0.5.
For `S=P(N1CC1)(N1CC1)N1CC1`, the rescue above control is -0.95.
Still for that read-out and setting: with `NS(=O)(=O)c1cc2c(cc1Cl)NC(C1CC3C=CC1C3)NS2(=O)=O` (centres undefined) the figure was 1.81; with `C=C1c2cccc(O)c2C(O)=C2C(=O)[C@]3(O)C(O)=C(C(N)=O)C(=O)[C@@H](N(C)C)[C@@H]3[C@@H](O)[C@H]12`, 0.
The compound `NS(=O)(=O)c1cc2c(cc1Cl)NC(CSCc1ccccc1)=NS2(=O)=O` came in with a rescue above control of -12.2.
On to `O=C(O)P(=O)(O)O`, for which the rescue above control came out at 9.34.
`CO[C@@]1(NC(=O)C(C(=O)O)c2ccc(O)cc2)C(=O)N2C(C(=O)O)=C(CSc3nnnn3C)CO[C@@H]21` (some centres undefined) had a rescue above control of 12.8.
In turn, `Nc1ccc(C(=O)O)cc1` had a rescue above control of -2.5.
As for `CCCCCCOc1ccccc1C(N)=O`, the rescue above control is -0.6.
Still for that read-out and setting: with `CCN(CC)CCOc1ccc(/C(=C(\Cl)c2ccccc2)c2ccccc2)cc1` the figure was 11.2; with `O=C1c2c(O)cccc2Cc2cccc(O)c21`, 0.38; with `C=CCc1ccc(O)c(OC)c1`, 11.4.
Same read-out and setting: with `O=C(N[C@H](CO)[C@H](O)c1ccc([N+](=O)[O-])cc1)C(Cl)Cl` the figure was -3.71.
